The source of these data is ChEMBL document CHEMBL1961873, “Compounds: GSK PKIS; Assays: Nanosyn kinase panel” (2012).

For experiment [1], the target named is MAP/microtubule affinity-regulating kinase 3 (Homo sapiens) (UniProt P27448). The following applies: at 1 µM.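 Note: reported values are averaged percent inhibition of MARK3.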
Experiment [2] has as its target T1, MAP/microtubule affinity-regulating kinase 4 (Homo sapiens) (UniProt Q96L34).
T1 sequence (whole entry): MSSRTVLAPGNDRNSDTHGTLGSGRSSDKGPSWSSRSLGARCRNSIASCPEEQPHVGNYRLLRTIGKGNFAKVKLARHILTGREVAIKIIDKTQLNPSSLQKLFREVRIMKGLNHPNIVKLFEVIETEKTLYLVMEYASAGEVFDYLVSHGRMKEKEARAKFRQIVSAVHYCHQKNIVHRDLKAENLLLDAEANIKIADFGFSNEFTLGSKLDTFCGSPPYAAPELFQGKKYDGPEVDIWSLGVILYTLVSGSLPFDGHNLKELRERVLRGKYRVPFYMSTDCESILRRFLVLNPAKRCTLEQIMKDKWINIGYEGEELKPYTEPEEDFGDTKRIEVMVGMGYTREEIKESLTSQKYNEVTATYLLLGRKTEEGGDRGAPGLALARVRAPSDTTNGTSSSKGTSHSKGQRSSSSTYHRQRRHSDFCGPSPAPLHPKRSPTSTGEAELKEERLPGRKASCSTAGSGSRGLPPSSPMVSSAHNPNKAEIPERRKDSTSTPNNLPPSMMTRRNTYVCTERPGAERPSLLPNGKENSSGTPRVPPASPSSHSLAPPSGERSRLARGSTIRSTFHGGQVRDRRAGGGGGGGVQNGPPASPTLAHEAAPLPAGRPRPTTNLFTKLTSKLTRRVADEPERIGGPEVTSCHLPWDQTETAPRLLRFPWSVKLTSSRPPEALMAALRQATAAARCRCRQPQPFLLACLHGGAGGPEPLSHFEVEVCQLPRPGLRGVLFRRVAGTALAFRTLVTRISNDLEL
The following applies: at 0.1 µM.

Experiment [3] addresses T1, MAP/microtubule affinity-regulating kinase 4 (Homo sapiens). The following applies: at 1 µM.
Experiment [4] has as its target Maternal embryonic leucine zipper kinase (Homo sapiens) (UniProt Q14680). The following applies: at 0.1 µM.
Experiment [5] shares this target. The following applies: at 1 µM.
Experiment [6] deals with MAP kinase-interacting serine/threonine-protein kinase 1 (Homo sapiens) (UniProt Q9BUB5). The following applies: at 0.1 µM.
The target is the same in experiment [7]. The following applies: at 1 µM.
The target of experiment [8] is MAP kinase-interacting serine/threonine-protein kinase 2 (Homo sapiens) (UniProt Q9HBH9). The following applies: at 0.1 µM.
Experiment [9] has the same target. The following applies: at 1 µM.
In experiment [10] the target is Serine/threonine-protein kinase MARK2 (Homo sapiens) (UniProt Q7KZI7). The following applies: at 0.1 µM.
Experiment [11] shares this target. The following applies: at 1 µM.
Experiment [12] addresses PAS domain-containing serine/threonine-protein kinase (Homo sapiens) (UniProt Q96RG2). The following applies: at 0.1 µM.
For experiment [13] the target is unchanged. The following applies: at 1 µM.
For experiment [14], the target named is Phosphorylase b kinase gamma catalytic chain, skeletal muscle/heart isoform (Homo sapiens) (UniProt Q16816). The following applies: at 0.1 µM.
Experiment [15] shares this target. The following applies: at 1 µM.
The target in experiment [16] is T2, Phosphorylase b kinase gamma catalytic chain, liver/testis isoform (Homo sapiens) (UniProt P15735).
T2 sequence (whole entry): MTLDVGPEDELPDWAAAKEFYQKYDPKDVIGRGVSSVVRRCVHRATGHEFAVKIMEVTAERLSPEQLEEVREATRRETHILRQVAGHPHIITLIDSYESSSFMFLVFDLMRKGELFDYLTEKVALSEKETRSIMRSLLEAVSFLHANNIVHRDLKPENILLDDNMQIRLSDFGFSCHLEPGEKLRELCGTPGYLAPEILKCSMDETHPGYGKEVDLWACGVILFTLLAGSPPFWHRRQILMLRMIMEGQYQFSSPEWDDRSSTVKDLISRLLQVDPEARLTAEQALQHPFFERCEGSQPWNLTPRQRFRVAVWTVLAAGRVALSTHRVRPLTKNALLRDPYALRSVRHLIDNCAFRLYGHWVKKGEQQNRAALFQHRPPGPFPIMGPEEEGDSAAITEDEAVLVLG
The following applies: at 0.1 µM.

Experiment [17] has as its target T2, Phosphorylase b kinase gamma catalytic chain, liver/testis isoform (Homo sapiens). The following applies: at 1 µM.
Experiment [18] deals with Serine/threonine-protein kinase pim-1 (Homo sapiens) (UniProt P11309). The following applies: at 0.1 µM.
Experiment [19] shares this target. The following applies: at 1 µM.
Experiment [20] has as its target Serine/threonine-protein kinase pim-2 (Homo sapiens) (UniProt Q9P1W9). The following applies: at 0.1 µM.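 Note: reported value is the mean percent inhibition of PIM2, measured in the GSK PKIS kinase inhibitor set screen.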

SMILES strings stand for the structures.

Sequence of Serine/threonine-protein kinase pim-2 (Homo sapiens) (Q9P1W9 whole entry, looked up): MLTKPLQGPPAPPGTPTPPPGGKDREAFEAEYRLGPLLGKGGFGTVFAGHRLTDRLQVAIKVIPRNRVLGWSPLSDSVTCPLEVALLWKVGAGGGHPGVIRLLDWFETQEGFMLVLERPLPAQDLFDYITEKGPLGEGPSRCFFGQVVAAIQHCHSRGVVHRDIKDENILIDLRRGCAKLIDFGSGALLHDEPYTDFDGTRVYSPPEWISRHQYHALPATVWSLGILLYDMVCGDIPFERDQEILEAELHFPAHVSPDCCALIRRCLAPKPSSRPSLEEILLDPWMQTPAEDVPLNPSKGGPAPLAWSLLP
Sequence of MAP/microtubule affinity-regulating kinase 3 (Homo sapiens) (P27448 whole entry, looked up): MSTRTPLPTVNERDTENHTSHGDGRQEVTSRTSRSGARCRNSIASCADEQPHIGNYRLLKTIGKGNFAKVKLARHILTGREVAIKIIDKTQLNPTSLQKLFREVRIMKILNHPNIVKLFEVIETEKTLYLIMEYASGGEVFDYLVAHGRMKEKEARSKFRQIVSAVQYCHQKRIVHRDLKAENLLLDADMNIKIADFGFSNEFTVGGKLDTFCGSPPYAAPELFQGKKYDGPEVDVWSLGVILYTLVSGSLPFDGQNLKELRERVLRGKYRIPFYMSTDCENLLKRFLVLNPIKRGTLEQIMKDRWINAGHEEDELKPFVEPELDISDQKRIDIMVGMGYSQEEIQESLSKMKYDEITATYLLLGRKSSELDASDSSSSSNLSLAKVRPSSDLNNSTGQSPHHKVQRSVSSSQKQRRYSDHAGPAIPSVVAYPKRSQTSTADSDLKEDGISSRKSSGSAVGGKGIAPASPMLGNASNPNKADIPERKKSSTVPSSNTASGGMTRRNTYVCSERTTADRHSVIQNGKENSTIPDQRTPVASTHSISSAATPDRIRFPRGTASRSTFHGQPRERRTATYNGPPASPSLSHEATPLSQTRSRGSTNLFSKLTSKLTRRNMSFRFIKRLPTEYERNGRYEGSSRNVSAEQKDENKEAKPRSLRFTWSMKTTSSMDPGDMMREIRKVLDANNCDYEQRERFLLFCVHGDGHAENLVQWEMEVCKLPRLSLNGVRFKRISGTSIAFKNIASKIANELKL
Sequence of MAP kinase-interacting serine/threonine-protein kinase 2 (Homo sapiens) (Q9HBH9 whole entry, looked up): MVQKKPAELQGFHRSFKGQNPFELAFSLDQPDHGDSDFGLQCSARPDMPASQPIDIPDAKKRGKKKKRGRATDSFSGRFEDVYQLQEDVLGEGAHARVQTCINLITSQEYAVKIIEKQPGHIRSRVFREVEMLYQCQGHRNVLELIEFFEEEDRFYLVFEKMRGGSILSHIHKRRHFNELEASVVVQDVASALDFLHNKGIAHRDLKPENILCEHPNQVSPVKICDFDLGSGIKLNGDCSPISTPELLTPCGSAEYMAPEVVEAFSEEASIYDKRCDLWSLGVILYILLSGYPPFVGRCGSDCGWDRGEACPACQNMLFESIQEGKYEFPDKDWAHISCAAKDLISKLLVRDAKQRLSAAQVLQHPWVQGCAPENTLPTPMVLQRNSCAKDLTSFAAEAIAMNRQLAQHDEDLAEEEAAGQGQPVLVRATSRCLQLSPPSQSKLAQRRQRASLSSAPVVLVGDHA
Sequence of PAS domain-containing serine/threonine-protein kinase (Homo sapiens) (Q96RG2 whole entry, the tested form may be a part): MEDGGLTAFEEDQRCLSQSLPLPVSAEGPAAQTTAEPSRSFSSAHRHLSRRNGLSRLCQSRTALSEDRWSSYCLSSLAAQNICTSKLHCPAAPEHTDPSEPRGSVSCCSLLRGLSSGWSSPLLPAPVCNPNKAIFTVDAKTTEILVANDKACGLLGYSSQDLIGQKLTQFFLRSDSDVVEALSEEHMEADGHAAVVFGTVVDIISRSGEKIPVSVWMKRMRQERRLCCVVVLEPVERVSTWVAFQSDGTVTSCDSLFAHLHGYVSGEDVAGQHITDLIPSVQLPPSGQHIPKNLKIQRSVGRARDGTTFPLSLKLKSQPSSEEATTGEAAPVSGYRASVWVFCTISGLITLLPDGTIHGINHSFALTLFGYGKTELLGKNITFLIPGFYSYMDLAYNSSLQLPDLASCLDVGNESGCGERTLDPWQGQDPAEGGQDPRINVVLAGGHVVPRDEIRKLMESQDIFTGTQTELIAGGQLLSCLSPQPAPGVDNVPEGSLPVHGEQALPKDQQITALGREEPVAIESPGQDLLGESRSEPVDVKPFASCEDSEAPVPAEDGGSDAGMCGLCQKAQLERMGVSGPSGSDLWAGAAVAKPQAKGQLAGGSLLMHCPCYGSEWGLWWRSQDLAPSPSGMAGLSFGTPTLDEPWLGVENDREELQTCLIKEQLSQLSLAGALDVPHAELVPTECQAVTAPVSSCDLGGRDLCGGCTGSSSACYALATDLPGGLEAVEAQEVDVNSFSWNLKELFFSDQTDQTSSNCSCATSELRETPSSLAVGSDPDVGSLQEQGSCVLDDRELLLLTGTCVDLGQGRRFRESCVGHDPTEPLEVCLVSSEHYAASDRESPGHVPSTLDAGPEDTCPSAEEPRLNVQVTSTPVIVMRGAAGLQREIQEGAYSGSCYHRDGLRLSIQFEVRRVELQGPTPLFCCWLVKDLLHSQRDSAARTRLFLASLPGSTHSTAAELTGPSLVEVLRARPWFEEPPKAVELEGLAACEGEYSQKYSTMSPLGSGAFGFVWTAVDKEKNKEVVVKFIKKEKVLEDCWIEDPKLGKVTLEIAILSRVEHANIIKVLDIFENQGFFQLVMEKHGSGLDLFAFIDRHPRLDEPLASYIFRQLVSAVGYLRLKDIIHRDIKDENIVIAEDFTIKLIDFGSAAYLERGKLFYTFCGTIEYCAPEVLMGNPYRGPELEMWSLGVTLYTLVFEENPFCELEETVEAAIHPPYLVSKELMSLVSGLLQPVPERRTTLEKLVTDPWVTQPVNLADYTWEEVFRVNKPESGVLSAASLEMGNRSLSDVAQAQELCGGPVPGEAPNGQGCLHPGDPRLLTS
Sequence of Serine/threonine-protein kinase MARK2 (Homo sapiens) (Q7KZI7 whole entry): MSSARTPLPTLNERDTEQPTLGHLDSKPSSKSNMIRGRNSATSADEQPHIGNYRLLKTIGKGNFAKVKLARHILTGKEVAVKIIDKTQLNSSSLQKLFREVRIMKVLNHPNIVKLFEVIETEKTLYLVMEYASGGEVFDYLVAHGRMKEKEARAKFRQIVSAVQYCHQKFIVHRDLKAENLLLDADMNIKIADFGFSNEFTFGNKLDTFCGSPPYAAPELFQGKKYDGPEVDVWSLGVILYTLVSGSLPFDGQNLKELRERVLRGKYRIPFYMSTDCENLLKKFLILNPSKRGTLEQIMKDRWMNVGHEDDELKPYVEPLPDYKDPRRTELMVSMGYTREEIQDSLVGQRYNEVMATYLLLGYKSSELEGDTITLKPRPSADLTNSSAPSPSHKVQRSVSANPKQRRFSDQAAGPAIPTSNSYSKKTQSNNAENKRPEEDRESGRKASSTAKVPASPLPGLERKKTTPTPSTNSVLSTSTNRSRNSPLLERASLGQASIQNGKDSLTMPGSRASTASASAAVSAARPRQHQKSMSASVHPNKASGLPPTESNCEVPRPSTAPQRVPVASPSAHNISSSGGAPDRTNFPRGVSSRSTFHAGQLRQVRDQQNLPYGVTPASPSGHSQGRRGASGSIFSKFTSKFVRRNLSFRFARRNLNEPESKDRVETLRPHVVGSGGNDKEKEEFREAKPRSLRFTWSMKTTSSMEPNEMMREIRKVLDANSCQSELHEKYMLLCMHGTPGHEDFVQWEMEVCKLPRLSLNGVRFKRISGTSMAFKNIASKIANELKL
Sequence of Serine/threonine-protein kinase pim-1 (Homo sapiens) (P11309 whole entry, looked up): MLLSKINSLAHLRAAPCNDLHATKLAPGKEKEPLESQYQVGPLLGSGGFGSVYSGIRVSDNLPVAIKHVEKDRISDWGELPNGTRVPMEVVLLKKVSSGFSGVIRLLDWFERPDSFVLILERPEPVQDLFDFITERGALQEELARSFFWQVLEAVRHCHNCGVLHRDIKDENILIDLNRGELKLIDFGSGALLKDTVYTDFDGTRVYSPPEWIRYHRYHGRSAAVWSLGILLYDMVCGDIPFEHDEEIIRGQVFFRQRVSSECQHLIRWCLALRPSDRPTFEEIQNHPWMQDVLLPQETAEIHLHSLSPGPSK
Sequence of Maternal embryonic leucine zipper kinase (Homo sapiens) (Q14680 whole entry, looked up): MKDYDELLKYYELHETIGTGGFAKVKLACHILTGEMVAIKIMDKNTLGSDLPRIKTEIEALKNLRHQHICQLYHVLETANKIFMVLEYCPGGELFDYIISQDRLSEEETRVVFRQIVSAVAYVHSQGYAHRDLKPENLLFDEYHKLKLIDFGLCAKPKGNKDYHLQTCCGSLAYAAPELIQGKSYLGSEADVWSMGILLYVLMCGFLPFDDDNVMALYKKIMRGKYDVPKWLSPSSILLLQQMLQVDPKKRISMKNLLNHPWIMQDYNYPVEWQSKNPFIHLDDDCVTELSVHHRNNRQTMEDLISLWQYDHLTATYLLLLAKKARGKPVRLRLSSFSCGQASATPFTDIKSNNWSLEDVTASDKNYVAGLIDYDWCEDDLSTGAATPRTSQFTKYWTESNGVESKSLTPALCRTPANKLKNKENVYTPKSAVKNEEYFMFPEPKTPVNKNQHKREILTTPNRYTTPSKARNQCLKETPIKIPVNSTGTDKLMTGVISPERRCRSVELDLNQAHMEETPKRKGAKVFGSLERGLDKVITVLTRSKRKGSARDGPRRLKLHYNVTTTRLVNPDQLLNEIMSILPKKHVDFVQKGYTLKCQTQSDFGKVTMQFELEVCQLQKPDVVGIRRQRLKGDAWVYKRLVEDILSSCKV
Sequence of Phosphorylase b kinase gamma catalytic chain, skeletal muscle/heart isoform (Homo sapiens) (Q16816 whole entry, looked up, canonical isoform): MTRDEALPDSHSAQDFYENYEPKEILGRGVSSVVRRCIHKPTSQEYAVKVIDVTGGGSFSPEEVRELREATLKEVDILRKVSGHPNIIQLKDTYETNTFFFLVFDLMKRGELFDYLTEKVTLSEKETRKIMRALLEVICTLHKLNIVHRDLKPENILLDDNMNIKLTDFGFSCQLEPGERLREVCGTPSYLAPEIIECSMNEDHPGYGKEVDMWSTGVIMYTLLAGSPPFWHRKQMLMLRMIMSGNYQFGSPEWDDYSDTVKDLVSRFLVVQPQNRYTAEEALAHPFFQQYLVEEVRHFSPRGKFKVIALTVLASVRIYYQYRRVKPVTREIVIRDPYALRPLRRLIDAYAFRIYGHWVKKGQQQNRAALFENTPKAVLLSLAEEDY

As a reminder, the inhibition is the relative decrease from the control value, in per cent. Consider `CN(c1ccc(NC(=O)Nc2ccc(OC(F)(F)F)cc2)cc1)c1ccnc(Nc2cccc(S(N)(=O)=O)c2)n1`, for which the inhibition is -0.68% in experiment [1]; 0.65% in [2]; 1.56% in experiment [3]; 0.77% in experiment [4]; -2.07% in experiment [5]; 29.2% in experiment [6]. The inhibition was 73.3% in experiment [7]; 20.5% in experiment [8]; 67.3% in experiment [9]; -1.1% in experiment [10]; -1.52% in [11]; 0.55% in experiment [12]. Moreover, the inhibition in [13] amounted to 0.28%; in experiment [14], 1.77%; in [15], 9.58%; in experiment [16] it was 3.6%; in experiment [17], 2.53%; in experiment [18], 0.23%. The values for the inhibition in experiment [19] and in [20] were -0.84% and 0.55%, respectively.
Consider `CC(C)c1ccc2c(c1)NC(=O)/C2=N/Nc1ccc(S(N)(=O)=O)cc1`, for which the inhibition in experiment [1] was -2.09%; in experiment [2], -0.86%; in experiment [3], 0.13%; in experiment [4], 0.88%; in experiment [5], 0.52%; in experiment [6] it was 1.43%. For the same compound, the inhibition in experiment [7] was 2.29%; in experiment [8] it was 0.22%; in experiment [9] it was 2.57%; in [10], -1.41%; in experiment [11], -0.8%; in [12] it was 1.25%. In addition, the inhibition is 0.24% in experiment [13]; -0.83% in experiment [14]; 1.14% in experiment [15]; 0.03% in experiment [16]; 0.32% in experiment [17]; 0.27% in [18]. Further, the figures for the inhibition in [19] and in experiment [20] were -0.22% and -0.21%, respectively.
With `Nc1nccc(C#Cc2cncnc2Nc2ccc(OCc3cccc(F)c3)c(Cl)c2)n1`, the inhibition in experiment [1] came to 11.2%; in experiment [2], 3.04%; in experiment [3] it was 7.4%; in experiment [4] it was 2.92%; in experiment [5] it was 5.11%; in [6] it was 3.59%. The inhibition in experiment [7] was 14%; in experiment [8], 2.98%; in experiment [9], 8.39%; in experiment [10] it was 1.67%; in [11], 8.86%; in [12] it was -0.05%. In addition, the inhibition in experiment [13] is -3.04%; in experiment [14], 6.86%; in experiment [15] it was 27.5%; in experiment [16], 4.05%; in experiment [17], 2.05%; in experiment [18], 1.29%. Also, the results for the inhibition in experiment [19] and in experiment [20] were 1.16% and 0.62%, respectively.
For `CCn1c(-c2nonc2N)nc2ccc(F)cc21`, the inhibition was found to be 3.73% in experiment [1]; 2.45% in [2]; 1.33% in experiment [3]; 1.93% in [4]; 8.51% in experiment [5]; 3.42% in experiment [6]. The inhibition in experiment [7] is 9.46%; in [8] it was 2.9%; in experiment [9], 9.38%; in [10] it was 2.57%; in experiment [11], -0.64%; in experiment [12], 1.69%. Further, the inhibition in experiment [13] worked out at 0.49%; in [14], 6.81%; in [15], 7.3%; in experiment [16] it was 7.81%; in experiment [17], 12.6%; in [18], 0.08%. For the same compound, the inhibition in [19] is 1.85%; in experiment [20] it was -0.12%.
For the compound `Cc1cc(-c2ccccn2)cc(C)c1/C=C/c1cncc(-c2nn[nH]n2)c1`, the inhibition in [1] turned out to be 7.09%; in [2] it was 2.52%; in experiment [3] it was 3.91%; in [4] it was 4.28%; in experiment [5], 9.19%; in experiment [6] it was 2.08%. The inhibition is 3.07% in experiment [7]; 0.76% in experiment [8]; 2.73% in [9]; 1.02% in [10]; 4.96% in experiment [11]; -0.97% in experiment [12]. Further, the inhibition in [13] is -1.06%; in [14], 3.51%; in [15] it was 7%; in [16], 1.5%; in experiment [17], 5.59%; in experiment [18], 1.73%. Further, the inhibition in experiment [19] amounted to 2.55%; in [20], 0.01%.
As for `NS(=O)(=O)c1cccc(Nc2cc(-c3ccc(F)cc3)n[nH]2)c1`, the inhibition in experiment [1] is 19%; in experiment [2], 3.62%; in experiment [3], 20.2%; in experiment [4] it was 0.82%; in experiment [5] it was 4.1%; in experiment [6], 2.78%. The inhibition was found to be 10.7% in experiment [7]; 3.32% in experiment [8]; 13% in experiment [9]; 1.43% in experiment [10]; 9.04% in [11]; 0.67% in [12]. In addition, the inhibition in experiment [13] was found to be 2.88%; in experiment [14], 2.8%; in experiment [15], 14.5%; in [16], 4.37%; in [17], 8.84%; in experiment [18], 1.38%. Moreover, the inhibition amounted to 1.68% in [19] and 0.15% in experiment [20].
Regarding `COC(=O)c1ccc2c(c1)C(=Cc1cc(Br)c(O)c(Br)c1)C(=O)N2`, the inhibition in experiment [1] stood at 3.71%; in experiment [2] it was 0.93%; in experiment [3], 5.08%; in [4] it was 6.21%; in [5] it was 22.2%; in [6], 1.07%. Moreover, the inhibition was 5.73% in experiment [7]; 2.35% in [8]; 19% in experiment [9]; 0.84% in experiment [10]; 4.91% in experiment [11]; -1.3% in experiment [12]. The inhibition in experiment [13] is -0.51%; in experiment [14] it was 0.67%; in [15] it was 7.49%; in experiment [16] it was 4.41%; in experiment [17] it was 3.92%; in [18], 8.81%. In addition, the inhibition in experiment [19] stood at 50.9%; in experiment [20], 10.7%.
